This note sets out measurements from PubChem BioAssay (NCATS).

Test [1] concerns Zika virus NS2B-NS3 protease (unlinked complex). The test can be described thus: Primary screen GU Rhodamine qHTS for Zika virus inhibitors: Unlinked NS2B-NS3 protease assay (AID 1347159). Also: nearly all actives have a fitted effect of over 60% in size. The method in brief: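 Noncovalent NS2B hydrophilic domain–NS3 protease domain complex (25 nM) preincubated 15 min at room temperature with compounds (up to 114 microM) in 10 mM Tris-HCl pH 8.0, 0.01% Tween 20; 1.5 microM Rhodamine110 substrate added, fluorescence change over 15 min fitted to Hill equation.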
A general note: In qHTS, concentration-response curves come from the screen itself.

The test system of test [2] is Zika virus NS2B-NS3 protease (linked construct). The test can be described thus: Primary screen NINDS Rhodamine qHTS for Zika virus inhibitors (AID 1347160). Also: nearly all actives have a fitted effect of over 55% in size. The method in brief:
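Purified linked NS2B-NS3 protease (NS2B hydrophilic domain joined to NS3 protease by flexible linker), 25 nM in 10 mM Tris-HCl pH 8.0, 0.01% Tween 20. Compounds titrated, 15 min preincubation at room temperature; 1.5 microM Rhodamine110 substrate, FITC fluorescence change over 15 min.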

Inconclusive results are not listed. Unmarked numbers belong to inactive results. Calls of active or inactive are those of the source. Calls follow the shape of the dose curve; as a rule, active = well fitted inhibition curve with a large enough effect; inconclusive = small, poorly fitted or top-dose-only effect; inactive = no such curve, though single readings can be large or run the other way.
Potency is read from the fitted curve at half-maximal effect.

Consider `CCCC1(CCC)CCC2(CCN(CCCN(CC)CC)C2)CC1`, for which the Potency result in test [1] and in test [2] was “inactive” throughout.

For the molecule `C=C1C(=O)O[C@@H]2C[C@@]3(C)CCCC(=C)[C@]3(O)C[C@H]12`, the Potency entry in test [1] and in test [2] was “inactive” each time.

As for `COC(C)(C)CCn1nc(Nc2c(C)cccc2C)c2cnc(Nc3ccc(OCCN4CCCC4)c(F)c3)nc21`, the Potency entry in test [1] and in test [2] was “inactive” throughout.

With `O=C(NCc1ccccc1-c1ccccc1C(=O)NCCc1ccccn1)OCc1ccccc1`, the Potency result in test [1] and in test [2] was “inactive” throughout.

On to `Cc1cc2c(N3CCCC3)nc(N3CCCC3)nc2n1C`, for which the Potency entry in test [1] and in test [2] was “inactive” each time.

Turning to `CC(C)C[C@@H](C(=O)N[C@@H](Cc1ccc(OCc2ccccc2)cc1)C(=O)NC(C)(C)C)N(C)Cc1ccc(C(C)(C)C)cc1`, the Potency entry in test [1] and in test [2] was “inactive” in each case.

Turning to `C=C[C@@]1(C)C=C2C(=O)C(O)=C3[C@](C)(C(=O)O)CC[C@@H]4C[C@]34[C@]2(O)C(=O)C1`, the Potency result in test [1] and in test [2] was “inactive” throughout.

In the case of `N#Cc1ccc(Nc2nc(-c3ccc(O)cc3O)cs2)cc1C(F)(F)F`, the results for the Potency in test [1] and in test [2] were 10 µM (active) and 17.8 µM (active), respectively.

With `C/C=C\NC(=O)C1NC(=O)C(CC(N)=O)NC(=O)C(NC(=O)C(=O)C(C)CC)Cc2ccc(O)c(c2)-c2cccc3c2NC(=O)C3(O)C1O` (stereo not drawn), the Potency entry in test [1] and in test [2] was “inactive” each time.

In the case of `Cc1c(C(=O)NCc2cccnc2)nn(-c2ccc(Cl)cc2Cl)c1-c1ccc(Cl)cc1`, the Potency entry in test [1] and in test [2] was “inactive” in each case.

Regarding `Cc1ccc(C2(C(=O)N3CCC(n4nc(-c5ccccc5)oc4=O)CC3)CC2)cc1`, the Potency result in test [1] and in test [2] was “inactive” in each case.

For the molecule `CC(C)C[C@@H]1NC(=O)[C@@H]2C[C@@]34C[C@@H]5[C@@]6(C)CCCC(C)(C)C6CC[C@@]5(C)N(c5ccccc53)[C@H]4N2C1=O` (stereo partly drawn), the Potency entry in test [1] and in test [2] was “inactive” throughout.

As to `O=C(c1ccc(Cl)cc1)N1CCN(c2ccnc3cc(Cl)ccc23)CC1`, the Potency result in test [1] and in test [2] was “inactive” each time.

Take `O=C(c1cc(Cc2n[nH]c(=O)c3ccccc23)ccc1F)N1CCCNCC1`: the Potency entry in test [1] and in test [2] was “inactive” each time.

`O=C(c1ccccn1)N(Cc1cccs1)C1(C(=O)NC2CCCCC2)CCCCC1`: the Potency entry in test [1] and in test [2] was “inactive” in each case.

Regarding `CC(C)NC(=O)COc1cccc(-c2nc(Nc3ccc4[nH]ncc4c3)c3ccccc3n2)c1`, the Potency result in test [1] and in test [2] was “inactive” throughout.

Consider `CN(C)CCCn1cc(C2=C(c3c[nH]c4ccccc34)C(=O)NC2=O)c2ccccc21`, for which the Potency entry in test [1] and in test [2] was “inactive” in each case.

Regarding `CN(C)C(=O)Nc1cccc(-c2ccc(N(C)C)cc2)c1`, the Potency entry in test [1] and in test [2] was “inactive” each time.

Consider `CC(=O)OC1C(O)CC2(C)C(CCC3(C)C2CC=C2C4C5(CCC(CO[C@@H]6O[C@H](CO)[C@@H](O)[C@H](O)[C@H]6O)(OC5=O)C4(C)O)C(O)CC23C)C1(C)C` (stereo partly drawn), for which the Potency entry in test [1] and in test [2] was “inactive” each time.

On to `CNCc1cc(-c2ccccc2F)n(S(=O)(=O)c2cccnc2)c1`, for which the Potency result in test [1] and in test [2] was “inactive” in each case.

Regarding `c1ccc(-c2ccc(CNc3nc(-c4ccccn4)nnc3-c3ccccc3)cc2)cc1`, the Potency entry in test [1] and in test [2] was “inactive” throughout.

`N#Cc1cc(C2=Nc3ccc(Br)cc3NC(=O)C2)ccn1`: the Potency result in test [1] and in test [2] was “inactive” throughout.

On to `O=C(NCCCN1CCOCC1)c1cnn2c(-c3ccccc3)cc(-c3ccccc3)nc12`, for which the Potency entry in test [1] and in test [2] was “inactive” in each case.

On to `Cc1cc2sc(NC(=O)Cc3ccccc3)nc2cc1Cl`, for which the Potency entry in test [1] and in test [2] was “inactive” each time.

Take `C=CC(=O)Nc1cccc(Nc2nc(Nc3ccc(OCCOC)cc3)ncc2F)c1`: the Potency entry in test [1] and in test [2] was “inactive” in each case.

Consider `C=CC(=O)N1CCC[C@@H](n2nc(-c3cccc(C(=O)Nc4ccc(C(C)C)c(C)c4)c3)c3c(N)ncnc32)C1`, for which the Potency entry in test [1] and in test [2] was “inactive” in each case.

On to `C=C1C(=O)O[C@@H]2[C@H]3C(C)=CC(=O)C3=C(C)[C@@H](OC(=O)/C(C)=C\C)[C@H](O)[C@@H]12`, for which the Potency result in test [1] and in test [2] was “inactive” throughout.

Consider `CC(C)n1c(=O)c(C(=O)NC2CC3CCC(C2)N3C[C@@H](O)CN(C)S(C)(=O)=O)cc2ccccc21` (stereo partly drawn), for which the Potency entry in test [1] and in test [2] was “inactive” in each case.

For `Cc1ccnc(NC(=O)C(C)c2cccc(C(=O)c3ccccc3)c2)c1` (stereo not drawn), the Potency entry in test [1] and in test [2] was “inactive” in each case.

In the case of `O=C(Cc1c(F)cccc1F)Nc1cc(OCc2ccc(Cl)cc2)ccn1`, the Potency result in test [1] and in test [2] was “inactive” in each case.

Regarding `Clc1ncoc1-c1c[nH]c2ccccc12`, the Potency entry in test [1] and in test [2] was “inactive” throughout.

In the case of `O=C(NCCCNC(=O)c1ccc[nH]c1=O)c1cc(-c2ccccc2)on1`, the Potency result in test [1] and in test [2] was “inactive” in each case.

Turning to `C=CCc1ccc(OC(C)Cc2ccc(OC)c(OC)c2)c(OC)c1` (stereo not drawn), the Potency entry in test [1] and in test [2] was “inactive” throughout.

As for `CC(=O)O[C@@H]1CC[C@@]2(C)C(CC[C@]3(C)C2[C@H](O)C=C2[C@H]4[C@@H](C)[C@H](C)CC[C@]4(C)CC[C@]23C)[C@@]1(C)C(=O)O` (stereo partly drawn), the Potency in test [1] was 7.08 µM (active); in test [2], 11.2 µM (active).
